NTMT1 inhibitor – inhibitors of human N-terminal methyltransferase NTMT1. NTMT1 MTase-Glo SAH luminescence, purified enzyme. actives 2.5% (n = 59,000). Q9BV86. AID 1645870. Potency, µM (titrated, usually from 114 µM), for inactives: at the highest dose activity change, negative = inhibition, hits mostly inhibitors;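 note: plate controls were DMSO vehicle for no effect and no enzyme for full effect; nearly all actives have a fitted effect of over 65% in size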
HTT-AS act – activators of huntingtin-antisense promoter activity; HEK293 HTT-AS promoter firefly luciferase reporter, 24 h; response scale: percent change from vehicle, -100% = no light; Potency, µM (top dose mostly 57.5 µM), without a hit: at the highest dose activity change, positive = activation, hits mostly activators; actives 0.24% (n = 48,000); note: nearly all actives have a fitted effect of over 55% in size
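Quantitative HTS used concentration series of up to 57.5 uM final on HEK293 luciferase reporter cells, 24 h at 37 degrees C. Readout was Dual-Glo firefly luminescence.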
HTT prom inh – inhibitors of huntingtin promoter activity. HEK293 HTT promoter firefly luciferase reporter, 24 h. Potency, µM (titrated, usually from 57.5 µM), inactives show at the highest dose activity change, negative = inhibition, most hits filed as inhibitors. actives 0.93% (n = 48,000). AID 1508623; note: nearly all actives have a fitted effect of over 50% in size
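HEK293 luciferase promoter-reporter cells (2,500/well) plated 24 h, then compounds added at up to 57.5 uM final for 24 h at 37 °C. Firefly luminescence by Dual-Glo, normalized to vehicle (0%) and zero RLU (-100%).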
FH mod – Identification of activators of human fumarate hydratase by quantitative high-throughput screening. Potency, µM (top dose mostly 79.9 µM), without a hit: at the top dose activity change, negative = inhibition, most hits filed as inhibitors. Fumarate hydratase, mitochondrial (Homo sapiens), P07954. AID 1347055, 2019. actives 0.22% (n = 54,000). FH coupled MDH/diaphorase resazurin fluorescence, 15 min; note: % is set by controls: 0 for no effect and ±100 for the full control effect; the screen sought activators but most active calls are inhibition curves; nearly all actives have a fitted effect of over 45% in size
Target sequence (P07954 whole entry, looked up): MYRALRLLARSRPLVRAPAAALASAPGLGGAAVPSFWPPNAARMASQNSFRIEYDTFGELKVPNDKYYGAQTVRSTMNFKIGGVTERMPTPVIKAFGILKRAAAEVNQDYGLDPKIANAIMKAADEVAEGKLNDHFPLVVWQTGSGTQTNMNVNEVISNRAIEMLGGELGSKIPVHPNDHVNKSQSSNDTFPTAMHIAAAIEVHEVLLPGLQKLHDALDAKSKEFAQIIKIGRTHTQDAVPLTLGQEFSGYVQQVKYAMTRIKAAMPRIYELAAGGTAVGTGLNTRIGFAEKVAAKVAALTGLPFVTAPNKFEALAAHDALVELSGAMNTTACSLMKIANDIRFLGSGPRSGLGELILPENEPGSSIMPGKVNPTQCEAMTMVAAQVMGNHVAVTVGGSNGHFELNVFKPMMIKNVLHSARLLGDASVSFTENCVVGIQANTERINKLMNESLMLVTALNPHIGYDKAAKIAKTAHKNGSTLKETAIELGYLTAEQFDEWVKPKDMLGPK
* hit, by the source's call; ? = inconclusive; nt = not tested or not shown; ! = not active in a repeat; [ ] = dose if it differs, or a comment. This is a sample that favours compounds with a hit; in the whole collection about 2.6% have one here. Calls come from the whole dose curve; as a rule, active = well fitted curve in the direction sought with a large enough effect; inconclusive = small, poorly fitted or top-dose-only effect, or another doubt; inactive = no such curve, though single readings can be large; an effect the other way counts as inactive or inconclusive. Potency is the fitted concentration of half-maximal effect.

SMILES	NTMT1 inhibitor	HTT-AS act	HTT prom inh	FH mod
Cc1ccccc1NC(=O)Cn1c(=O)n(CCCC(=O)NCc2ccc3c(c2)OCO3)c(=O)c2ccccc21	89µM*	1%	-3%	-2%
COc1ccc(CNC(=O)c2cc(-c3cncc(Cl)c3)cnc2-c2ccccn2)nc1OC	6%	nt	nt	nt
CCC(C)C(=O)OC1CC(O)C23C4OCC5(C(O)CC2C1(C)C(O)O4)C3C(=O)C(O)C1(C)C(O)(c2ccoc2)CC2OC251 (configuration not stated)	-1%[12.6 µM]	nt	nt	-7%[20.6 µM]
O=S(=O)(c1ccccc1)N1CCC(c2ccncc2)CC1	?	-43%	?	-29%
CCOC(=O)c1c(-c2ccccc2)oc2ccc(OCc3cccc(Br)c3)cc12	18%	-21%	-18%	4%
Cc1cccc(N2CCN(C(=O)C3CCN(c4ncnc5c4nc4n5CCCCC4)CC3)CC2C)c1 (configuration not stated)	-6%	-76%	25µM*	-6%
C/C1=C\[C@@H](C)C[C@@H](C)[C@@H](Cc2cnco2)OC(=O)/C(C)=C/[C@@H](C)C[C@@H](C)[C@@H](Cc2cnco2)OC1=O	0%[29.8 µM]	nt	nt	-3%[53.3 µM]
Cc1cc2nc3ccc(=[N+](C)C)cc-3sc2cc1N	22µM*	-20%	-12%	?
COc1cccc(-c2cn3ncsc3n2)c1	?	2.5µM*	58%	-13%
COc1ccc(CNC(=O)C(=O)NCC(c2cccnc2)N2CCN(c3ccccc3F)CC2)cc1 (configuration not stated)	6%	-48%	13µM*	-26%
CN(C)CCN(Cc1ccccc1)C(=O)c1cc(-c2ccc(F)cc2)n2nc(C(C)(C)C)cc2n1	?	nt	nt	-18%
Cc1ccc2nc(/C(C#N)=C/c3ccc(-c4cccc(Cl)c4)o3)[nH]c2c1	?	-17%	-7%	-3%
COc1ccc(C2NC(=O)c3ccccc3N2)cc1COc1c(C)cc(NC(C)=O)cc1C (configuration not stated)	0%	nt	nt	nt
COc1cccc(C(=O)Nc2ccccc2C(=O)OCc2cc(=O)n3c(C)csc3n2)c1	-18%	-20%	-25%	4%
Cc1ccc(NS(=O)(=O)c2cc3c(cc2N(C)CCN(C)C)NC(=O)CC3)cc1C	-1%	nt	nt	nt
Clc1cccc(-c2nc3ccccn3c2Nc2ccc3c(c2)OCCO3)c1	4µM*	-19%	7%	-20%
Cc1cccc(NC(c2cccc(Cl)c2)c2ccc3cccnc3c2O)n1 (configuration not stated)	14%	-38%	10µM*	-9%
CC1(C)Cc2c(sc(NC(=S)NC(=O)c3ccccc3)c2C(=O)O)CO1	79µM*!	-34%	-22%	-4%[53.3 µM]
c1nc2nc(Nc3ccc(N4CCOCC4)cc3)nc(NC3CCCCC3)c2[nH]1	40µM*!	-26%	?	-21%
Cc1ccc2[nH]c(=O)c3cc(C(=O)NCCCN4CCC(C)CC4)sc3c2c1	?	-17%	-25%	?
COc1ccc(C(Nc2ccccn2)c2ccc3ccc(C)nc3c2O)cc1C (configuration not stated)	11%	-31%	?	12%
Cc1ccccc1C(=O)N1CCc2cc(-c3nc(NC(=O)c4ccc5c(c4)OCO5)sc3C)ccc21	4%	nt	nt	nt
O=C(Nc1nc2cccc(-c3ccc(CN4CCS(=O)(=O)CC4)cc3)n2n1)C1CC1	4%	24µM*	25%	10%
Cc1cc(Nc2cc(N3CCN(C)CC3)nc(/C=C/c3ccccc3)n2)n[nH]1	?	nt	nt	-11%
Cc1[nH]c2ccccc2c1C1=C(NCCc2ccc(F)cc2)C(=O)N(C)C1=O	-10%[57.5 µM]	nt	nt	-16%
SMILES	NTMT1 inhibitor	HTT-AS act	HTT prom inh	FH mod
CCOC(=O)N1CCc2c(sc(NCc3ccc(OCC)cc3)c2C(=O)Nc2ccc(OC)cc2OC)C1	7%	-82%	10µM*	-18%
CC(=O)Nc1c(C)nn(-c2ccccc2)c1N1CCC(C(=O)Nc2cccc(C(F)(F)F)c2)CC1	-11%	6%	-24%	-6%
CCC(C)CNCC(=O)N1CCc2sccc2C1c1cccc(C)n1 (configuration not stated)	-13%	nt	nt	nt
Cc1cccc(C(=O)Nc2ccc(N3CC=C(c4ccccc4C)CC3)c(C(=O)O)c2)c1	40µM*	8%	1%	-5%
Cc1ccc(NC(=O)n2ncc3c(C)cccc32)c(C)c1	-7%	7.1µM*	56%	-3%
Nc1nccn2c(C3CCC(C(=O)O)CC3)nc(-c3cc4cccc(Cl)c4[nH]3)c12 (configuration not stated)	35µM*!	nt	nt	-23%
Cc1cccc(N2CCN(S(=O)(=O)c3ccc4c(c3)C(C(C)C)C(=O)N4)CC2)c1C (configuration not stated)	-1%	-86%	13µM*	?
Cc1cc(C)c(NC(=O)Cn2c(=O)n(Cc3ccc(C(=O)NCc4ccco4)cc3)c(=O)c3sccc32)c(C)c1	50µM*	-32%	?	-6%
O=C(Nc1ccc(Br)cc1)c1ccc(F)c(S(=O)(=O)N2CCc3ccccc32)c1	16%	-45%	14µM*	-27%
CCC(C=C[C@@H]1OC(=O)C=C[C@H]1C)=C[C@H](C)CC=CC(C)=C[C@@H](C)C(=O)[C@@H](C)[C@H](O)[C@@H](C)CC(C)=CC(=O)O	1µM*	-36%[2.23 µM]	?	-12%[2.79 µM]
COc1ccc(C2CC(=O)N3CN(C4CCCCC4)CSC3=C2C#N)c(OC)c1 (configuration not stated)	16µM*	6%	-10%	-20%
NC(=O)C1CCN(c2nc(-c3ccc(Oc4ccccc4)cc3)cs2)CC1	-9%	nt	nt	nt
CCN(Cc1cccnc1)C(=O)CN(c1ccc(OC)nc1)S(=O)(=O)c1ccccc1C	16%[57.5 µM]	nt	nt	-15%
Cc1n[nH]c(C)c1S(=O)(=O)N1CCCC(C(=O)Nc2ccc(Cl)cc2)C1 (configuration not stated)	-3%	-47%	28µM*	-6%
C=C1CC/C=C(/C(=O)O)CCC2C1CC2(C)C (configuration not stated)	7%[57.5 µM]	nt	nt	0%
O=C(Nc1ccccc1)N1CCN(Cc2ccc3ccccc3n2)CC1	5%[57.5 µM]	nt	nt	1%
CC(c1ncncc1F)C(O)(Cn1cncn1)c1ccc(F)cc1F (configuration not stated)	4%[57.5 µM]	nt	nt	1%
COc1ccc(C(=O)NC(c2ccc(Cl)cc2)c2cc(Cl)c3cccnc3c2O)cc1 (configuration not stated)	13%	-59%	18µM*	-1%
O=C(Cc1ccccc1)Nc1cccc(-c2cn3cccnc3n2)c1	-2%	11µM*	53%	-1%
CC(C)(O)CNc1nc(Nc2ccnc(C(F)(F)F)c2)nc(-c2cccc(C(F)(F)F)n2)n1	?	nt	nt	4%[53.3 µM]
O=c1cc(CN2CCCN(c3ccc(C(F)(F)F)cn3)CC2)nc2ccccn12	3%	nt	nt	nt
CC(C)(C)OC(=O)N1CCN(c2cnc(NCc3ccc(-c4ccc(C#N)cc4)o3)nc2)CC1	2%	nt	nt	nt

From PubChem
